Hit rate of the full screen: of about 5,500 compounds, about 2,000 (36%) were called active. About 18% were inconclusive and are not listed. Rule as the data show it: active = normalized growth mostly below about 0.91 (no sharp cut-off); inconclusive = no clear call, values can overlap the other calls; inactive = mostly above about 0.92. This is one part of the list.
Assay: chemical genetic growth profiling, strain panel (AID 1159580);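 also: tested at 20 µM; growth read once vehicle control cultures reached saturation at 30 °C; 1 = growth at the plate median or of vehicle wells; lower values mean less growth of the strain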
Settings: growth OD

Measured: normalized growth

Cc1cc(=O)oc2cc(O)c(O)cc12
inactive: S. cerevisiae deletion strains, locus YJR043C, strain POL32, active compounds read low 0.964 | S. cerevisiae deletion strains, locus YJR066W, strain TOR1, active compounds read low 0.913 | S. cerevisiae deletion strains, locus YKL009W, strain mrt4, active compounds read low 0.922 | S. cerevisiae deletion strains, locus YKL068W, active compounds read low 1.01 | S. cerevisiae deletion strains, locus YKL085W, strain MDH1 (second series), active compounds read low 1.02 | S. cerevisiae deletion strains, locus YKL085W, strain MDH1, active compounds read low 1.02 | S. cerevisiae deletion strains, locus YKL160W, strain elf1, active compounds read low 1 | S. cerevisiae deletion strains, locus YKL190W, strain CNB1, active compounds read low 1.01 | S. cerevisiae deletion strains, locus YKR001C, strain vps1, active compounds read low 0.934 | S. cerevisiae deletion strains, locus YKR026C, strain gcn3, active compounds read low 0.994 | S. cerevisiae deletion strains, locus YKR091W, strain srl3, active compounds read low 0.981 | S. cerevisiae deletion strains, locus YLL001W, strain dnm1, active compounds read low 0.995 | S. cerevisiae deletion strains, locus YLL026W, active compounds read low 0.989 | S. cerevisiae deletion strains, locus YLL041C, strain sdh2, active compounds read low 0.986 | S. cerevisiae deletion strains, locus YLR027C, strain aat2, active compounds read low 0.976 | S. cerevisiae deletion strains, locus YLR039C, strain RIC1, active compounds read low 0.945 | S. cerevisiae deletion strains, locus YLR058C, strain SHM2, active compounds read low 0.99 | S. cerevisiae deletion strains, locus YLR102C, strain apc9, active compounds read low 1.01 | S. cerevisiae deletion strains, locus YLR113W, strain HOG1, active compounds read low 0.954 | S. cerevisiae deletion strains, locus YLR221C, strain rsa3, active compounds read low 0.986 | S. cerevisiae deletion strains, locus YLR258W, strain gsy2, active compounds read low 1 | S. cerevisiae deletion strains, locus YLR262C, strain YPT6 (second series), active compounds read low 0.962 | S. cerevisiae deletion strains, locus YLR262C, strain YPT6, active compounds read low 1.01 | S. cerevisiae deletion strains, locus YLR268W, strain sec22, active compounds read low 0.983 | S. cerevisiae deletion strains, locus YLR320W, strain mms22, active compounds read low 0.987 | S. cerevisiae deletion strains, locus YLR330W, strain CHS5, active compounds read low 1 | S. cerevisiae deletion strains, locus YLR342W, strain FKS1 (second series), active compounds read low 0.992 | S. cerevisiae deletion strains, locus YLR342W, strain FKS1, active compounds read low 1.01 | S. cerevisiae deletion strains, locus YLR357W, strain rsc2, active compounds read low 1.01 | S. cerevisiae deletion strains, locus YLR370C, strain arc18, active compounds read low 0.982 | S. cerevisiae deletion strains, locus YLR371W, strain rom2, active compounds read low 1 | S. cerevisiae deletion strains, locus YLR384C, strain iki3, active compounds read low 0.993 | S. cerevisiae deletion strains, locus YLR418C, strain cdc73, active compounds read low 0.939 | S. cerevisiae deletion strains, locus YML016C, strain PPZ1, active compounds read low 0.994 | S. cerevisiae deletion strains, locus YML032C, strain rad52, active compounds read low 0.965 | S. cerevisiae deletion strains, locus YML120C, strain ndi1, active compounds read low 1 | S. cerevisiae deletion strains, locus YML124C, strain tub3, active compounds read low 1.01 | S. cerevisiae deletion strains, locus YMR058W, strain fet3, active compounds read low 0.989 | S. cerevisiae deletion strains, locus YMR078C, strain ctf18, active compounds read low 1 | S. cerevisiae deletion strains, locus YMR125W, strain sto1, active compounds read low 1.04 | S. cerevisiae deletion strains, locus YMR129W, active compounds read low 1 | S. cerevisiae deletion strains, locus YMR205C, strain PFK2, active compounds read low 1.02 | S. cerevisiae deletion strains, locus YMR223W, strain ubp8, active compounds read low 0.951 | S. cerevisiae deletion strains, locus YMR231W, strain pep5, active compounds read low 0.998 | S. cerevisiae deletion strains, locus YMR307W, strain GAS1, active compounds read low 1.01 | S. cerevisiae deletion strains, locus YNL067W, strain RPL9B, active compounds read low 0.994 | S. cerevisiae deletion strains, locus YNL071W, strain lat1, active compounds read low 0.988 | S. cerevisiae deletion strains, locus YNL128W, strain TEP1, active compounds read low 1.01 | S. cerevisiae deletion strains, locus YNL183C, strain NPR1, active compounds read low 0.902 | S. cerevisiae deletion strains, locus YNL209W, strain ssb2, active compounds read low 1 | S. cerevisiae deletion strains, locus YNL233W, strain BNI4, active compounds read low 0.961 | S. cerevisiae deletion strains, locus YNL248C, strain rpa49, active compounds read low 0.941 | S. cerevisiae deletion strains, locus YNL250W, strain rad50, active compounds read low 1.02 | S. cerevisiae deletion strains, locus YNL271C, strain bni1, active compounds read low 0.993 | S. cerevisiae deletion strains, locus YNL298W, strain CLA4, active compounds read low 0.961 | S. cerevisiae deletion strains, locus YNL307C, strain MCK1, active compounds read low 0.989 | S. cerevisiae deletion strains, locus YNL322C, strain KRE1 (second series), active compounds read low 0.995 | S. cerevisiae deletion strains, locus YNR049C, strain mso1, active compounds read low 0.989 | S. cerevisiae deletion strains, locus YNR052C, strain pop2, active compounds read low 0.974 | S. cerevisiae deletion strains, locus YOL006C, strain TOP1, active compounds read low 0.805 | S. cerevisiae deletion strains, locus YOL012C, strain htz1 1.25 | S. cerevisiae deletion strains, locus YOL147C, strain pex11, active compounds read low 0.993 | S. cerevisiae deletion strains, locus YOR001W, strain rrp6, active compounds read low 0.967 | S. cerevisiae deletion strains, locus YOR061W, strain CKA2, active compounds read low 1 | S. cerevisiae deletion strains, locus YOR069W, strain VPS5, active compounds read low 1.01 | S. cerevisiae deletion strains, locus YOR070C, strain gyp1, active compounds read low 0.99 | S. cerevisiae deletion strains, locus YOR080W, strain dia2, active compounds read low 0.975 | S. cerevisiae deletion strains, locus YOR083W, strain WHI5, active compounds read low 0.978 | S. cerevisiae deletion strains, locus YOR106W, strain vam3, active compounds read low 0.993 | S. cerevisiae deletion strains, locus YOR136W, strain idh2, active compounds read low 1 | S. cerevisiae deletion strains, locus YOR144C, strain elg1, active compounds read low 1 | S. cerevisiae deletion strains, locus YOR184W, strain ser1, active compounds read low 0.88 | S. cerevisiae deletion strains, locus YOR231W, strain MKK1, active compounds read low 0.904 | S. cerevisiae deletion strains, locus YOR265W, strain rbl2, active compounds read low 0.989 | S. cerevisiae deletion strains, locus YOR270C, strain vph1, active compounds read low 0.893 | S. cerevisiae deletion strains, locus YOR290C, strain snf2, active compounds read low 0.937 | S. cerevisiae deletion strains, locus YOR316C, strain cot1, active compounds read low 1 | S. cerevisiae deletion strains, locus YPL051W, strain arl3, active compounds read low 0.987 | S. cerevisiae deletion strains, locus YPL078C, strain atp4, active compounds read low 0.992 | S. cerevisiae deletion strains, locus YPL106C, strain sse1, active compounds read low 0.978 | S. cerevisiae deletion strains, locus YPL240C, strain hsp82, active compounds read low 0.994 | S. cerevisiae deletion strains, locus YPL256C, strain CLN2, active compounds read low 0.936 | S. cerevisiae deletion strains, locus YPR119W, strain clb2, active compounds read low 1.01 | S. cerevisiae deletion strains, locus YPR141C, strain kar3, active compounds read low 1.02 | S. cerevisiae deletion strains, locus YPR163C, strain tif3, active compounds read low 1.02 | S. cerevisiae deletion strains, locus YPR167C, strain met16, active compounds read low 0.981 | S. cerevisiae deletion strains, strain wtn01, active compounds read low 0.988 | S. cerevisiae strains, strain wild type, active compounds read low 1.01

From PubChem BioAssay AID1159580 (chemical genetic matrix, 2015)
